Results taken from PubChem BioAssay AID1159580 (chemical genetic matrix, 2015).
Values joined by “and” are separate entries in the source; they are usually repeats but may differ in a detail not shown here. Equal values may be shown once. In all, about 5,500 compounds went through this assay and about 2,000 (36%) were called active. Not shown: some 18% with an inconclusive outcome. Cut-off read from the data, not from the text of the source: active = normalized growth mostly below about 0.91 (no sharp cut-off); inconclusive = no clear call, values can overlap the other calls; inactive = mostly above about 0.92. The list shows a part of the results.

Experiment: chemical genetic growth profiling, strain panel (AID 1159580);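 note: tested at 20 µM; growth read once vehicle control cultures reached saturation at 30 °C; 1 = growth at the plate median or of vehicle wells; lower values mean less growth of the strain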
Conditions: growth OD

Measured: normalized growth

CCCNC(C)C(=O)Nc1ccccc1C (stereo unspecified)
inactive: S. cerevisiae deletion strains, locus YJR066W, strain TOR1, stronger effect = lower value 0.979 | S. cerevisiae deletion strains, locus YJR075W, strain HOC1, stronger effect = lower value 1.01 | S. cerevisiae deletion strains, locus YKL009W, strain mrt4, stronger effect = lower value 1 | S. cerevisiae deletion strains, locus YKL068W, stronger effect = lower value 0.99 | S. cerevisiae deletion strains, locus YKL085W, strain MDH1 (second series), stronger effect = lower value 1 | S. cerevisiae deletion strains, locus YKL085W, strain MDH1, stronger effect = lower value 1 | S. cerevisiae deletion strains, locus YKL160W, strain elf1, stronger effect = lower value 1.01 | S. cerevisiae deletion strains, locus YKL190W, strain CNB1, stronger effect = lower value 1 | S. cerevisiae deletion strains, locus YKR001C, strain vps1, stronger effect = lower value 1 | S. cerevisiae deletion strains, locus YKR026C, strain gcn3, stronger effect = lower value 1 | S. cerevisiae deletion strains, locus YKR091W, strain srl3, stronger effect = lower value 1 | S. cerevisiae deletion strains, locus YLL001W, strain dnm1, stronger effect = lower value 1.01 | S. cerevisiae deletion strains, locus YLL026W, stronger effect = lower value 1.01 | S. cerevisiae deletion strains, locus YLL041C, strain sdh2, stronger effect = lower value 0.997 | S. cerevisiae deletion strains, locus YLR027C, strain aat2, stronger effect = lower value 1.01 | S. cerevisiae deletion strains, locus YLR039C, strain RIC1, stronger effect = lower value 1.03 | S. cerevisiae deletion strains, locus YLR058C, strain SHM2, stronger effect = lower value 1.01 | S. cerevisiae deletion strains, locus YLR102C, strain apc9, stronger effect = lower value 0.989 | S. cerevisiae deletion strains, locus YLR113W, strain HOG1, stronger effect = lower value 1.09 | S. cerevisiae deletion strains, locus YLR221C, strain rsa3, stronger effect = lower value 0.988 | S. cerevisiae deletion strains, locus YLR258W, strain gsy2, stronger effect = lower value 0.999 | S. cerevisiae deletion strains, locus YLR262C, strain YPT6 (second series), stronger effect = lower value 1.02 | S. cerevisiae deletion strains, locus YLR262C, strain YPT6, stronger effect = lower value 1.07 | S. cerevisiae deletion strains, locus YLR268W, strain sec22, stronger effect = lower value 0.989 | S. cerevisiae deletion strains, locus YLR320W, strain mms22, stronger effect = lower value 1.01 | S. cerevisiae deletion strains, locus YLR330W, strain CHS5, stronger effect = lower value 1.01 | S. cerevisiae deletion strains, locus YLR342W, strain FKS1 (second series), stronger effect = lower value 0.996 | S. cerevisiae deletion strains, locus YLR342W, strain FKS1, stronger effect = lower value 1.01 | S. cerevisiae deletion strains, locus YLR357W, strain rsc2, stronger effect = lower value 0.981 | S. cerevisiae deletion strains, locus YLR370C, strain arc18, stronger effect = lower value 1.01 | S. cerevisiae deletion strains, locus YLR371W, strain rom2, stronger effect = lower value 0.983 | S. cerevisiae deletion strains, locus YLR384C, strain iki3, stronger effect = lower value 1.01 | S. cerevisiae deletion strains, locus YLR418C, strain cdc73, stronger effect = lower value 0.967 | S. cerevisiae deletion strains, locus YML016C, strain PPZ1, stronger effect = lower value 1.01 | S. cerevisiae deletion strains, locus YML032C, strain rad52, stronger effect = lower value 0.987 | S. cerevisiae deletion strains, locus YML120C, strain ndi1, stronger effect = lower value 1 | S. cerevisiae deletion strains, locus YML124C, strain tub3, stronger effect = lower value 0.989 | S. cerevisiae deletion strains, locus YMR058W, strain fet3, stronger effect = lower value 1 | S. cerevisiae deletion strains, locus YMR078C, strain ctf18, stronger effect = lower value 0.993 | S. cerevisiae deletion strains, locus YMR125W, strain sto1, stronger effect = lower value 1.02 | S. cerevisiae deletion strains, locus YMR129W, stronger effect = lower value 1 | S. cerevisiae deletion strains, locus YMR205C, strain PFK2, stronger effect = lower value 1 | S. cerevisiae deletion strains, locus YMR223W, strain ubp8, stronger effect = lower value 0.972 | S. cerevisiae deletion strains, locus YMR231W, strain pep5, stronger effect = lower value 1.01 | S. cerevisiae deletion strains, locus YMR263W, strain SAP30, stronger effect = lower value 1 | S. cerevisiae deletion strains, locus YMR307W, strain GAS1, stronger effect = lower value 0.949 | S. cerevisiae deletion strains, locus YNL067W, strain RPL9B, stronger effect = lower value 1.02 | S. cerevisiae deletion strains, locus YNL071W, strain lat1, stronger effect = lower value 1 | S. cerevisiae deletion strains, locus YNL153C, strain GIM3, stronger effect = lower value 0.963 | S. cerevisiae deletion strains, locus YNL175C, strain NOP13, stronger effect = lower value 1.01 | S. cerevisiae deletion strains, locus YNL183C, strain NPR1, stronger effect = lower value 1 | S. cerevisiae deletion strains, locus YNL197C, strain WHI3, stronger effect = lower value 1.04 | S. cerevisiae deletion strains, locus YNL209W, strain ssb2, stronger effect = lower value 1 | S. cerevisiae deletion strains, locus YNL224C, strain SQS1, stronger effect = lower value 0.989 | S. cerevisiae deletion strains, locus YNL233W, strain BNI4, stronger effect = lower value 1.03 | S. cerevisiae deletion strains, locus YNL248C, strain rpa49, stronger effect = lower value 1.01 | S. cerevisiae deletion strains, locus YNL250W, strain rad50, stronger effect = lower value 0.983 | S. cerevisiae deletion strains, locus YNL271C, strain bni1, stronger effect = lower value 0.996 | S. cerevisiae deletion strains, locus YNL298W, strain CLA4, stronger effect = lower value 0.985 | S. cerevisiae deletion strains, locus YNL307C, strain MCK1, stronger effect = lower value 0.998 | S. cerevisiae deletion strains, locus YNL322C, strain KRE1 (second series), stronger effect = lower value 1 | S. cerevisiae deletion strains, locus YNL322C, strain KRE1, stronger effect = lower value 1 and 1.02 | S. cerevisiae deletion strains, locus YNR049C, strain mso1, stronger effect = lower value 1.01 | S. cerevisiae deletion strains, locus YNR052C, strain pop2, stronger effect = lower value 0.998 | S. cerevisiae deletion strains, locus YOL006C, strain TOP1, stronger effect = lower value 1.04 | S. cerevisiae deletion strains, locus YOL012C, strain htz1 0.66 | S. cerevisiae deletion strains, locus YOL147C, strain pex11, stronger effect = lower value 0.979 | S. cerevisiae deletion strains, locus YOR001W, strain rrp6, stronger effect = lower value 0.994 | S. cerevisiae deletion strains, locus YOR061W, strain CKA2, stronger effect = lower value 1.02 | S. cerevisiae deletion strains, locus YOR069W, strain VPS5, stronger effect = lower value 1 | S. cerevisiae deletion strains, locus YOR070C, strain gyp1, stronger effect = lower value 1 | S. cerevisiae deletion strains, locus YOR080W, strain dia2, stronger effect = lower value 0.999 | S. cerevisiae deletion strains, locus YOR083W, strain WHI5 (second series), stronger effect = lower value 1.01 | S. cerevisiae deletion strains, locus YOR083W, strain WHI5, stronger effect = lower value 1 | S. cerevisiae deletion strains, locus YOR106W, strain vam3, stronger effect = lower value 1 | S. cerevisiae deletion strains, locus YOR136W, strain idh2, stronger effect = lower value 0.992 | S. cerevisiae deletion strains, locus YOR144C, strain elg1, stronger effect = lower value 0.977 | S. cerevisiae deletion strains, locus YOR184W, strain ser1, stronger effect = lower value 0.968 | S. cerevisiae deletion strains, locus YOR231W, strain MKK1, stronger effect = lower value 1.09 | S. cerevisiae deletion strains, locus YOR265W, strain rbl2, stronger effect = lower value 1.01 | S. cerevisiae deletion strains, locus YOR270C, strain vph1, stronger effect = lower value 0.987 | S. cerevisiae deletion strains, locus YOR290C, strain snf2, stronger effect = lower value 0.992 | S. cerevisiae deletion strains, locus YOR316C, strain cot1, stronger effect = lower value 0.998 | S. cerevisiae deletion strains, locus YPL051W, strain arl3, stronger effect = lower value 1 | S. cerevisiae deletion strains, locus YPL055C, strain LGE1, stronger effect = lower value 1 | S. cerevisiae deletion strains, locus YPL078C, strain atp4, stronger effect = lower value 0.999 | S. cerevisiae deletion strains, locus YPL106C, strain sse1, stronger effect = lower value 0.989 | S. cerevisiae deletion strains, locus YPL240C, strain hsp82, stronger effect = lower value 1.01 | S. cerevisiae deletion strains, locus YPL241C, strain CIN2, stronger effect = lower value 1.01 | S. cerevisiae deletion strains, locus YPL256C, strain CLN2, stronger effect = lower value 1.09 | S. cerevisiae deletion strains, locus YPR119W, strain clb2, stronger effect = lower value 0.99 | S. cerevisiae deletion strains, locus YPR141C, strain kar3, stronger effect = lower value 0.984 | S. cerevisiae deletion strains, locus YPR163C, strain tif3, stronger effect = lower value 0.99 | S. cerevisiae deletion strains, locus YPR167C, strain met16, stronger effect = lower value 0.994 | S. cerevisiae deletion strains, strain wtn01, stronger effect = lower value 0.993 | S. cerevisiae strains, strain wild type, stronger effect = lower value 1.01
